Drawing on PubChem BioAssay, this text covers z-score and composite z-score for nine molecules.

A short description of assay [1]: compound effects on differentiated 3T3-L1 adipocyte viability – cell-based, 3T3-L1 adipocytes, calcein-AM fluorescence, 48 h, basal, profiling panel (AID 1163). The conditions noted are these: 3T3-L1 adipocytes viability, higher = more signal.
Assay [2] can be described thus: compound effects on hepatocellular carcinoma cell viability – HepG2, calcein-AM fluorescence, 48 h, basal, profiling panel (AID 1164). The conditions noted are these: higher = more signal.
A short description of assay [3]: compound effects on multiple myeloma cell viability – MM1S, calcein-AM fluorescence, 48 h, basal, profiling panel (AID 1165). The conditions noted are these: higher = more signal.
A short description of assay [4]: calcein-AM signal in unstimulated myeloma cells – cell-based, calcein-AM fluorescence, 48 h, PK04 Diversity Set, profiling panel (AID 1166).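 Note: cells grown under basal conditions without added stimulus.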 The conditions noted are these: RPMI8226 myeloma viability, higher = more signal.
The nature of assay [5]: JC-1 mitochondrial signal, unstimulated HepG2 cells – cell-based, JC-1 fluorescence, 24 h, 100 nL compound, profiling panel (AID 1167). The conditions noted are these: HepG2 mitochondrial potential, higher = more signal.
Assay [6] can be described thus: JC-1 mitochondrial signal, unstimulated adipocytes – cell-based, JC-1 fluorescence, 3T3-L1 adipocytes, 24 h, 100 nL compound, profiling panel (AID 1168). The conditions noted are these: JC-1 mitochondrial fluorescence, higher = more signal, called active from +8 up or from −8 down.
A short description of assay [7]: JC-1 mitochondrial signal, unstimulated myeloma cells – cell-based, JC-1 fluorescence, RPMI8226, 24 h, 100 nL compound, profiling panel (AID 1169). The conditions noted are these: JC-1 mitochondrial potential fluorescence, higher = more signal.
A short description of assay [8]: JC-1 mitochondrial signal, unstimulated MM1S myeloma – cell-based, JC-1 fluorescence, 24 h, 100 nL compound, profiling panel (AID 1170). The conditions noted are these: MM1S mitochondrial potential, higher = more signal.
The nature of assay [9]: resazurin metabolic signal in A549 cells – cell-based, resazurin fluorescence, 24 h, PK04 Diversity Set, profiling panel (AID 1171). The conditions noted are these: A549 viability, higher = more signal, called active from +8 up or from −8 down.
Assay [10] can be described thus: resazurin metabolic signal in HepG2 cells – cell-based, resazurin fluorescence, 24 h, PK04 Diversity Set, profiling panel (AID 1172). The conditions noted are these: HepG2 viability, higher = more signal. A general note: The colour change of resazurin is a common sign of viable cells or microbes.
Assay [11] is described as follows: budding yeast growth changes without added modifier – OD600, strain BY4716, 24 h, basal condition, primary screen (AID 1173). The conditions noted are these: S. cerevisiae BY4716 growth, OD600, 24 h; higher = more signal, called active from +8 up or from −8 down.
The nature of assay [12]: viability profiling in MM1S myeloma cells – cell-based, resazurin fluorescence, basal, 24 h, PK04 Diversity Set, profiling panel (AID 1174). The conditions noted are these: higher = more signal, called active from +8 up or from −8 down.
Assay [13] deals with Dihydroorotate dehydrogenase (quinone), mitochondrial (Plasmodium falciparum (isolate 3D7)) (UniProt Q08210). Description: inhibition of P. falciparum DHODH – biochemical, C-terminal His tag, absorbance 600 nm, primary screen (AID 1175).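 Note: recombinant parasite enzyme with a five histidine tag at its C terminus.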 The conditions noted are these: PfDHODH enzyme, DCIP absorbance 600 nm; higher = more signal, called active from +8 up or from −8 down.
Chain of Dihydroorotate dehydrogenase (quinone), mitochondrial (Plasmodium falciparum (isolate 3D7)) (Q08210 whole entry, looked up): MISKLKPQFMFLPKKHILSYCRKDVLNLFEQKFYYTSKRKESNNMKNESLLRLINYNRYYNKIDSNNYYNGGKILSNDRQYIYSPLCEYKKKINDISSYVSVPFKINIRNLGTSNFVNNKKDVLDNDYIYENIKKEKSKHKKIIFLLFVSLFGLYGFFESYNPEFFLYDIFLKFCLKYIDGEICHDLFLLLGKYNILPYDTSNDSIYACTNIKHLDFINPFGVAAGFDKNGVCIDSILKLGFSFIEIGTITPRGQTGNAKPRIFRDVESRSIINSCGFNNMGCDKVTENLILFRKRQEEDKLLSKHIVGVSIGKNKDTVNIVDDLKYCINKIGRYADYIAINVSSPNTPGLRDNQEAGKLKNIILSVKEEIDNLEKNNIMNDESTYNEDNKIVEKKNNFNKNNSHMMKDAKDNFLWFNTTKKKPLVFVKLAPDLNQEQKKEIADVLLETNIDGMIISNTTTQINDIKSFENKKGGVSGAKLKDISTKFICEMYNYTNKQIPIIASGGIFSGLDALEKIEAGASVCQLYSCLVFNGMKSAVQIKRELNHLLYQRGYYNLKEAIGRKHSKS
A short description of assay [14]: growth modulation of vineyard yeast isolate – strain RM11-1a, OD600, basal, 24 h, primary screen (AID 1177).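 Note: cultures grown under basal conditions with no added stressor.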 The conditions noted are these: S. cerevisiae RM11-1a growth, OD600, 24 h; higher = more signal, called active from +8 up or from −8 down.
A short description of assay [15]: growth of efflux-deficient E. coli DRC39 – strain DRC39, OD650, 24 h, E. coli filamentation inducers, primary screen (AID 1178).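 Note: growth measured as culture turbidity by optical density at 650 nm.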 The conditions noted are these: E. coli DRC39 acrAB, higher = more signal, called active from +8 up or from −8 down.
Assay [16] is described as follows: growth of efflux-deficient E. coli DRC39 – strain DRC39, OD650, 48 h, E. coli filamentation inducers, primary screen (AID 1179).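 Note: screen aims at cell division blockers that make cells filament.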 The conditions noted are these: E. coli DRC39 delta-acrAB growth, higher = more signal, called active from +8 up or from −8 down.
Assay [17] is described as follows: viability profiling in RPMI8226 myeloma cells – cell-based, resazurin fluorescence, basal, 24 h, PK04 Diversity Set, profiling panel (AID 1180).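 Note: RPMI8826 multiple myeloma cell line at 5000 cells per well.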 The conditions noted are these: higher = more signal.
For assay [18], the target named is E3 ubiquitin-protein ligase XIAP (Homo sapiens) (UniProt P98170). As to the kind of experiment: small molecules binding XIAP protein – biophysical, small-molecule microarray, fluorescence 635 nm, primary screen (AID 1181).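 Note: score merges 667 nm emission and signal to noise over triplicate slides.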 The conditions noted are these: higher = more signal.
Chain of E3 ubiquitin-protein ligase XIAP (Homo sapiens) (P98170 whole entry, looked up, the tested form may be a part): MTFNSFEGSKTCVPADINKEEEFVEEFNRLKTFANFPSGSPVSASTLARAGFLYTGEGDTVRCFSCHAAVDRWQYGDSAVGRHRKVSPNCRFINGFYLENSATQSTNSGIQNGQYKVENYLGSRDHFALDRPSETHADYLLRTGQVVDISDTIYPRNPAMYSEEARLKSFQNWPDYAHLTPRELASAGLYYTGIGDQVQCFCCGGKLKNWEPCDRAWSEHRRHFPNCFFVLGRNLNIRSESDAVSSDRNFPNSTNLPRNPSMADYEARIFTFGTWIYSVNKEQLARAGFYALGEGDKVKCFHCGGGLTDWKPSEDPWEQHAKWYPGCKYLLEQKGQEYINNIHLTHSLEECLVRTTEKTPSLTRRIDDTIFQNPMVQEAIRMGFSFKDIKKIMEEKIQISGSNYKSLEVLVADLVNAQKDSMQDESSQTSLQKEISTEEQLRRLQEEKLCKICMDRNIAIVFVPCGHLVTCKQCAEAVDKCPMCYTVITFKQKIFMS
Assay [19] deals with XIP peptide (Xip251-270) binding. Description: XIP fragment 251-270 binding compounds – biochemical, small-molecule microarray, fluorescence 635/667 nm, 0.1 µg/mL protein, primary screen (AID 1182). The conditions noted are these: fluorescent protein binding, 635 nm, higher = more signal, called active from +8 up or from −8 down.
In assay [20] the test system is XIP peptide (Xip251-270). Description: compounds binding XIP fragment 251-270 – biochemical, small-molecule microarray, fluorescence 635/667 nm, 0.5 µg/mL protein, primary screen (AID 1183). The conditions noted are these: fluorescence 635 nm, higher = more signal.

Activity calls are given as the source filed them.

Take `CC1CC/C=C\[C@H]2OC34C=CCN(C(C)C)C(=O)[C@H]3N(C(CO)C(C)C)C(=O)[C@@H]4C2C(=O)O1` (stereo not given in full): the z-score was 0.252 in assay [1]; -0.0224 in assay [2]; 1.4 in assay [3]; 0.652 in assay [4]; 0.686 in assay [5]; 1.39 (inactive) in assay [6]. Further, the z-score is -0.723 in assay [7]; 1.62 in [8]; 0.351 (inactive) in assay [9]; 0.788 in [10]; -0.718 (inactive) in [11]; 1.15 (inactive) in [12]. Also, the z-score in [14] is -0.488 (inactive); in assay [15], 1.36 (inactive); in [16] it was 1.46 (inactive); in assay [17], 0.838. The composite z-score was -1.87 (inactive) in [13], -0.194 in [18], 0.0648 (inactive) in assay [19] and -1.15 in [20].
On to `C=CCNC(=O)[C@@H]1[C@H]2C(=O)O[C@H](c3ccccc3)[C@H](c3ccccc3)N2[C@H](c2ccc(O)cc2)[C@@]12C(=O)Nc1ccccc12`, for which the z-score in [1] was 2.33; in assay [2], 0.869; in assay [3] it was 0.306; in assay [4] it was -2.6; in [5], -0.581; in assay [6], 0.889 (inactive). Moreover, the z-score in assay [7] is -0.824; in assay [8], 1.31; in assay [9] it was 0.679 (inactive); in assay [10], -0.696; in [11] it was -0.146 (inactive); in assay [12], 0.634 (inactive). The z-score was 0.87 (inactive) in assay [14], 0.874 (inactive) in assay [15], 0.634 (inactive) in [16] and 0.812 in [17]. The composite z-score in assay [13] was -0.132 (inactive); in assay [18], 0.276; in assay [19], 0.768 (inactive); in assay [20], 0.888.
As to `C=CC[C@@]1(C(=O)NCc2ccccc2)N=C(c2ccc(OCCCO)cc2)O[C@@H]1c1ccccc1`, the z-score in assay [1] is 0.791; in assay [2], -1.01; in [3] it was -2.93; in assay [4], -4.46; in assay [5], 0.0411; in assay [6], 1.84 (inactive). Further, the z-score in [7] is -1.23; in [8] it was 0.199; in assay [9], 0.0074 (inactive); in assay [10] it was 0.547; in assay [11] it was -2.16 (inactive); in [12], -0.47 (inactive). In addition, the z-score in assay [14] is -1.23 (inactive); in [15] it was 0.254 (inactive); in assay [16] it was -0.124 (inactive); in [17], -1.48. The composite z-score in assay [13] is -0.904 (inactive); in assay [18], 1.49; in [19], 0.624 (inactive); in assay [20], 0.784.
Regarding `C#CCN1C(C(=O)OCC)OC[C@H]1c1ccccc1` (stereo not given in full), the z-score is 0.714 in assay [1]; -0.0851 in assay [2]; 0.712 in assay [3]; -0.181 in [4]; 1.06 in assay [5]; 0.842 (inactive) in [6]. Further, the z-score in assay [7] is 0.297; in assay [8], -0.316; in assay [9], -0.282 (inactive); in [10], 0.513; in [11], -6.25 (inactive); in [12], 1.49 (inactive). The z-score in assay [14] is -2.24 (inactive); in assay [15] it was 2.47 (inactive); in assay [16] it was 0.724 (inactive); in assay [17], 0.0912. Also, the composite z-score in assay [13] is 0.253 (inactive); in assay [18], -0.227; in assay [19], -0.0319 (inactive); in [20] it was -0.258.
As for `C=CCNC(=O)[C@@H]1[C@H]2C(=O)O[C@H](c3ccccc3)[C@H](c3ccccc3)N2[C@H](c2ccc(O)cc2)[C@@]12C(=O)N(C(=O)OCCOC)c1ccc(C#Cc3ccc(OC)cc3)cc12`, the z-score in assay [1] was 1.24; in [2] it was 0.216; in assay [3] it was -1.58; in assay [4] it was -2.52; in assay [5], -0.914; in assay [6], 3.45 (inactive). Besides, the z-score in assay [7] is -0.351; in assay [8], 0.0591; in assay [9], 0.834 (inactive); in assay [10], -0.35; in [11], -0.468 (inactive); in [12], 0.699 (inactive). In addition, the z-score is 0.964 (inactive) in assay [14], 0.236 (inactive) in [15], 0.83 (inactive) in assay [16] and 0.804 in [17]. Also, the composite z-score in [13] was 0.21 (inactive); in assay [18], 0.14; in assay [19], 0.688 (inactive); in [20], 0.656.
As for `C#CCOc1ccc(C[C@H]2C(=O)O[C@H](Cc3ccccc3)[C@H](/C=C/C3CC3)N2CC#C)cc1`, the z-score in [1] was 0.892; in [2], -0.99; in [3], -1.63; in [4], -1.89; in assay [5] it was 2.08; in [6], 0.476 (inactive). In addition, the z-score was -0.599 in assay [7]; 0.0151 in assay [8]; 1.51 (inactive) in [9]; 1.71 in [10]; -0.783 (inactive) in assay [11]; 0.35 (inactive) in assay [12]. Further, the z-score was 1.29 (inactive) in assay [14], 2.66 (inactive) in assay [15], 1.81 (inactive) in assay [16] and 0.915 in [17]. Moreover, the composite z-score in [13] is 0.656 (inactive); in assay [18] it was -0.144; in assay [19], 0.294 (inactive); in [20] it was -0.237.
Turning to `CO[C@H]1O[C@H](CO)[C@@H](OC(=O)Nc2ccccc2)[C@H](OC(=O)Nc2ccccc2-c2ccccc2)[C@H]1OC(=O)Nc1ccccc1-c1ccccc1`, the z-score in assay [1] is 1.59; in assay [2] it was -4.94; in assay [3], -3.51; in assay [4] it was -4.34; in assay [5] it was -1.05; in assay [6] it was 3.65 (inactive). Besides, the z-score in assay [7] was -1.17; in assay [8], -1.64; in assay [9], -6.11 (inactive); in assay [10] it was -4.93; in [11] it was -2.12 (inactive); in assay [12], -6.52 (inactive). Also, the z-score in assay [14] was 0.145 (inactive); in [15], 0.218 (inactive); in assay [16], -0.414 (inactive); in [17] it was -5.34. Also, the composite z-score in assay [13] was -0.551 (inactive); in assay [18], 0.113; in assay [19], 1.32 (inactive); in assay [20], 0.896.
In the case of `CCCCC(=C=CC[C@H](O)c1cccc(OCCO)c1)CCO`, the z-score is 1.07 in assay [1]; -0.693 in assay [2]; -1 in assay [3]; -0.257 in assay [4]; 0.733 in assay [5]; 0.439 (inactive) in assay [6]. Moreover, the z-score in assay [7] was 0.12; in assay [8], -0.0531; in [9], 1.7 (inactive); in assay [10], 0.529; in assay [11], -1.41 (inactive); in [12], 1.31 (inactive). The z-score in [14] was -0.114 (inactive); in [15], 1.3 (inactive); in [16], 0.749 (inactive); in assay [17], 0.837. Moreover, the composite z-score in [13] was -0.802 (inactive); in assay [18] it was 0.0458; in [19], 0.511 (inactive); in assay [20], -0.97.
With `CC(=O)OC(C/C=C\B1OC(C)(C)C(C)(C)O1)c1ccccc1` (stereo not given), the z-score in assay [1] was 0.554; in [2] it was 0.467; in assay [3], 0.345; in [4] it was 0.0422; in [5] it was 2.03; in assay [6], 2.31 (inactive). Further, the z-score in assay [7] was -0.457; in assay [8] it was 0.962; in assay [9] it was 0.273 (inactive); in assay [10] it was 0.518; in [11], -2.1 (inactive); in assay [12], 1.14 (inactive). Also, the z-score in assay [14] was -4.44 (inactive); in [15], 1.5 (inactive); in [16] it was 0.57 (inactive); in [17], 0.157. Moreover, the composite z-score in assay [13] was 0.339 (inactive); in assay [18], -0.0256; in [19] it was -0.65 (inactive); in assay [20], -0.842.
